# In the supplement of paper PMC9948646:
# Test system: gramicidin D channels in DC22:1PC lipid vesicles (bilayer-modifying potency)
# Assay: initial Tl+ fluorescence quench rate relative to no-drug control (NormRate, gramicidin monomer-dimer shift) (ratio (fold of control)); higher = stronger bilayer-modifying effect (equilibrium shifted toward conducting dimers), active = 1.5 or more
# Settings: 10 µM; lipid concentration 50 µM; temperature: 25 °C
# Procedure: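 Stopped-flow fluorescence quench assay: ANTS-loaded DC22:1PC large unilamellar vesicles doped with gramicidin D (1:2000), 50 µM lipid, equilibrated 10 min with 10 µM drug (0.1% DMSO), mixed with Tl+ quench buffer at 25°C. Initial quench rate (Tl+ influx) was fitted with a modified stretched exponential and normalised to the no-drug control rate (NormRate); duplicates from two independent LUV preparations (triplicates for 7 drugs).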
row,SMILES,initial Tl+ fluorescence quench rate
1,COc1ccccc1OCCCCn1c(C2CC2)nc2ccccc21,1.18 (inactive)
2,OCCc1ccc(Nc2nccc(-c3nnc4ccccn34)n2)cc1,1.01 (inactive)
3,O=C1[C@@H](Oc2ccccc2)[C@@H](c2ccc(Cl)cc2)N1CCn1cnc2c(NCc3ccccc3)ncnc21,2.02 (active)
4,CC(=O)NC[C@H]1CN(c2ccc(N3CCSCC3)c(F)c2)C(=O)O1,1.09 (inactive)
5,CC(C)[C@H](NC(=O)Cc1cccc2ccccc12)C(=O)Nc1cccc(C#N)c1,1.74 (active)
6,COC[C@H](C)NC(=O)CSc1ncnc2sc(-c3ccccc3)cc12,1.33 (inactive)
7,Brc1c(-c2ccc3c(c2)OCO3)nc2ncccn12,1.12 (inactive)
8,CC(C)=CCC/C(C)=C\CNCCN[C@H]1[C@@H]2C[C@H]3C[C@@H](C2)C[C@@H]1C3,1.66 (active)
9,O=C(NCc1ccco1)N1CCN(Cc2ccc(Cl)s2)CC1,1.03 (inactive)
10,[H]/N=C(\Nc1ccc(Cl)cc1)Nc1nc(C)cc(NCCc2ccccc2)n1,3.21 (active)
11,c1ccc(-c2cc(N3CCCCC3)c3ccccc3n2)nc1,1.08 (inactive)
12,Cc1cc(C(=O)Nc2ccc(-c3ccccc3)cc2)no1,1.11 (inactive)
13,COc1ccc2nccc(NC(=O)C3CCN(CCc4ccc(Cl)cc4)CC3)c2n1,1.09 (inactive)
14,Cc1ccc(NC(=O)c2nc[nH]c2C(=O)Nc2nc3ccccc3[nH]2)c(C)c1,1.88 (active)
15,Cc1nnc(NCc2cccc(Cl)c2)c2ccccc12,1.05 (inactive)
16,O=C(c1ccco1)N(CCCn1ccnc1)c1nc2c(Cl)cccc2s1,1.24 (inactive)
17,COc1ccc(C2=NCCN2)cc1-c1cn(-c2cccc(C3=NCCN3)c2)nn1,1.2 (inactive)
18,CC(C)(C)OC(=O)N1CCC(Cn2nc(-c3cnc4ccccc4c3)c3c(N)ncnc32)CC1,1.57 (active)
19,CN1CCC(NCc2cccc(-c3ccc(S(=O)(=O)NCc4ccccc4)cc3)c2)CC1,1.94 (active)

row,SMILES,initial Tl+ fluorescence quench rate
1,CN1CCC(c2cc(-c3ccncc3)c(-c3ccc(F)cc3)[nH]2)CC1,1.03 (inactive)
2,COc1ccc(N(CCc2cccc(C)n2)C(C)=O)cc1,1.04 (inactive)
3,CC(=O)N(CCN(C(=O)c1ccc(F)cc1)c1ccccc1)c1ccccc1,1.14 (inactive)
4,CC(C)(C)c1ccc(N[C@@H]2CCCC[C@H]2NC(=O)c2ccco2)cc1,1.36 (inactive)
5,CCCS(=O)(=O)N1CCC(CO)(Cc2ccccc2C(F)(F)F)CC1,1.62 (active)
6,CCc1nc2ccc(C(=O)NCc3ccc4c(c3)OCO4)cn2c1N(C)Cc1cccs1,2.01 (active)
7,CC[C@H](Sc1nc2ccccc2o1)C(=O)Nc1nccs1,1.18 (inactive)
8,N#Cc1nc(-c2ccccc2)oc1S(=O)(=O)c1ccc(Cl)cc1,1.12 (inactive)
9,COc1cccc(OCC(=O)c2ccc(Br)cc2)c1,1.06 (inactive)
10,CCOC(=O)NC(=O)c1ccsc1NC(=O)c1nc2ccccc2s1,3.21 (active)
11,COC(=O)Nc1nc2cc(C(=O)c3ccccc3)ccc2[nH]1,1.04 (inactive)
12,O=C(N[C@H]1CCN(c2ccnc3ccccc23)C1)c1cccc(C(F)(F)F)c1,1.27 (inactive)
13,CCOc1ccc(-c2nc(CNCCc3ccc(F)cc3)cs2)cc1,1.44 (inactive)
14,C[C@H]1C[C@@H]1C(=O)NC1CCN(CC2(c3ccccc3)CCCCC2)CC1,1.06 (inactive)
15,C[C@H]1COC2(CCN(c3nc(=O)c4cc(C(F)(F)F)cc([N+](=O)[O-])c4s3)CC2)O1,1.08 (inactive)
16,COc1ccc(O[C@H](C)C(=O)Nc2ccc(Cl)cc2C)cc1,1.05 (inactive)
17,CN1CCC[C@H]1CCO[C@](C)(c1ccccc1)c1ccc(Cl)cc1,2.33 (active)
18,CCc1cc(=O)n(C)c(S[C@H](C)C(=O)Nc2ccc(F)cc2)n1,1.15 (inactive)
19,FC(F)(F)c1cccc(-c2nc3c(NCc4ccncc4)nccc3[nH]2)c1,1.76 (active)
